Here are results for 50 molecules from ChEMBL document CHEMBL3988442, “University of Dundee, Small-Polar-MMV Screening Library” (2021).

Each structure is given as a SMILES string.

Assay [1] has as its target T1, Aspartate--tRNA(Asp/Asn) ligase (Mycobacterium tuberculosis (strain ATCC 25618 / H37Rv)) (UniProt P9WFW3). Also: in the data most compounds retested in dose-response had high values.
T1 sequence (whole entry): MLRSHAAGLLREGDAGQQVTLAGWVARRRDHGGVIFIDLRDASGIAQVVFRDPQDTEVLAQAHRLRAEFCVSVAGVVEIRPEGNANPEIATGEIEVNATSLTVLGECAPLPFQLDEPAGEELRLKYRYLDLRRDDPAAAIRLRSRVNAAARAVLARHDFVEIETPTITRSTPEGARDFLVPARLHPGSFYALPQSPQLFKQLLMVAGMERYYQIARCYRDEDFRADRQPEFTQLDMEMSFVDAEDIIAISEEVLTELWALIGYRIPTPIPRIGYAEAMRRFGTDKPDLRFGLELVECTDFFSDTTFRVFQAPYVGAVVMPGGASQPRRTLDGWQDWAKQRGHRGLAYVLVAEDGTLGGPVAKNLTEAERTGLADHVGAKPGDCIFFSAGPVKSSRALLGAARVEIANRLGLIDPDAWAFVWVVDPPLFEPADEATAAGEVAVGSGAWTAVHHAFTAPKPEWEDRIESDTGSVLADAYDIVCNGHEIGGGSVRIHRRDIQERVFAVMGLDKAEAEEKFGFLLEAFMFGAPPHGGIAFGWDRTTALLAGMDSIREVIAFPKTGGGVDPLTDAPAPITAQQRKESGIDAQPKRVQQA
Description: Assay for Asp RNA synthetase-1 from Mycobacterium tuberculosis. The class given is functional. Further details: scale not given: direction of the effect not stated beside the values. Particulars: 30 µM.

Assay [2] deals with Shiga toxin 2 (Escherichia coli O157:H7) (UniProt P09385+P09386). Description: E. coli 0.157:H7 Shiga Toxin SOP - stx2 screening assay. The class given is functional. Further details: scale not given: direction of the effect not stated beside the values. The settings on record: 30 µM.

As for `CN(C)c1cc(CNC(=O)Nc2ccc(S(C)(=O)=O)nc2)ccn1`, the values for the Percent Effect in assay [1] and in assay [2] were -1.23% and -117%, respectively.
In the case of `CCc1cnc(CN2CCC(N(C)Cc3noc(C4CC4)n3)C2)o1` (stereo not given), the Percent Effect is -1.09% in assay [1] and -33.4% in assay [2].
On to `COc1ccc(COCC(O)CNC(=O)c2cccnc2)cc1` (stereo not given), for which the Percent Effect in assay [1] is -1.27%; in assay [2], -12.2%.
In the same order, the values of `COc1cccc(CNc2nc(O)cc(C3CC(=O)N(C)C3)n2)c1` (stereo not given) are 4.42% and 12.2%.
With `CNc1oc(-c2cc(S(=O)(=O)N3CCCCCC3)c(C)o2)nc1C#N`, the Percent Effect in assay [1] is 2.56%; in assay [2], -18.8%.
For `CCCn1[nH]cc/c1=N\C(=O)CN1CCOC(Cn2cc(C)cn2)C1` (stereo not given), in that order: -3.84% and 8.34%.
For the molecule `CN1CCN(Cc2cn3c(n2)CN(Cc2cccnc2)CC3)CC1`, the Percent Effect is 1.94% in assay [1] and -10.7% in assay [2].
In the same order, the values of `COc1c(C2CCCN2C(=O)c2ccc3cc[nH]c3c2)c(C)nn1C` (stereo not given) are -1.15% and 3.54%.
For the molecule `Cc1noc(Cl)c1CCC(=O)N1CCC(CC(N)=O)CC1`, the Percent Effect in assay [1] was 0.618%; in assay [2], 17.9%.
`Cc1cc(C2CCCN(C(=O)c3cnccn3)C2)ccn1` (stereo not given): the Percent Effect in assay [1] was -0.521%; in assay [2], -14.3%.
As for `CCS(=O)(=O)CC(=O)NC(c1ccccc1)C1CCCCC1` (stereo not given), the results for the Percent Effect in assay [1] and in assay [2] were 3.23% and 7.43%, respectively.
Consider `COc1ccc(OC)c(Sc2ncccc2C(=O)N(C)CCC#N)c1`, for which the Percent Effect is -6.44% in assay [1] and 13.3% in assay [2].
In the same order, the values of `Cc1ccc(Nc2nccc(C3CCCN(CC(=O)N(C)C)C3)n2)nc1` (stereo not given) are -2.93% and -28.3%.
For `CS(=O)(=O)c1ccc(OCCNCc2cccc(F)c2)cc1`, in that order: -5.13% and -38.6%.
Take `CCN1CCN(C(=O)NCCOc2ccc3c(c2)OCO3)CC1`: the values for the Percent Effect in assay [1] and in assay [2] were -4.65% and -50%, respectively.
Take `COC(=O)c1cccn1C1CCN(C(=O)c2cc(F)ccc2F)CC1`: the Percent Effect in assay [1] came out at 1.88%; in assay [2], 19.6%.
On to `COCc1noc(C2(c3ccc(F)cc3)CCOCC2)n1`, for which the Percent Effect in assay [1] was -2.06%; in assay [2] it was -10.8%.
Regarding `CN(CCC(F)(F)F)C(=O)[C@H]1CSCN1C(=O)OC(C)(C)C`, the Percent Effect was -5.95% in assay [1] and -17.7% in assay [2].
In the same order, the values of `Cc1n[nH]c(C)c1NC(=O)CN1CCc2c(nc(C3CC3)n2C)C1` are 4.55% and -6.27%.
As to `Cc1csc(N2CCN(Cc3ccccn3)CC2C)n1` (stereo not given), the Percent Effect in assay [1] was 6.41%; in assay [2] it was -0.687%.
Regarding `CCCc1cc(=O)[nH]c2nnc(SCC(=O)NCc3ccc(C)cc3)n12`, the Percent Effect in assay [1] is -7.99%; in assay [2] it was 2.17%.
With `CC(=O)c1cccc(OCCCC(=O)NCC2CCCN2C)c1` (stereo not given), the Percent Effect in assay [1] was -2.48%; in assay [2] it was -4.3%.
As to `Cc1ccc(C(=O)NCCCNS(C)(=O)=O)c(=O)[nH]1`, the Percent Effect in assay [1] is -3.45%; in assay [2], -17.7%.
For `CCCN(CC1COc2ccccc2O1)C(=O)CCn1cncn1` (stereo not given), the Percent Effect in assay [1] is -2.54%; in assay [2], 34.4%.
For `Cc1nc(C)n(CC2CCCN(Cc3nnc(-c4ccco4)o3)C2)n1` (stereo not given), the figures for the Percent Effect in assay [1] and in assay [2] were -2.25% and -19.8%, respectively.
For `Cn1c(C(F)(F)F)nn(CCNC(=O)CSCc2ccccc2)c1=O`, the Percent Effect in assay [1] was -5.63%; in assay [2] it was 4.5%.
Turning to `CCOc1ccc(C#N)cc1NCC(=O)Nc1cc(C)no1`, the figures for the Percent Effect in assay [1] and in assay [2] were -5.54% and -11.5%, respectively.
Consider `CC1CCCCN1Cc1ccc(-c2ccccc2C(=O)O)cc1` (stereo not given), for which the Percent Effect in assay [1] was 5.63%; in assay [2], 25%.
With `CCc1noc(C(C)N(C)CC(=O)Nc2cccc(C)n2)n1` (stereo not given), the Percent Effect in assay [1] was -1.61%; in assay [2] it was -14.2%.
For `O=C([C@H]1CN(CCc2ccccc2)C[C@H]2OCC[C@@H]12)N1CCCO1`, in that order: 1.78% and -9.29%.
In the case of `O=C1CC2(CCN(CCO)CC2)CN1Cc1cc(F)cc(F)c1`, the results for the Percent Effect in assay [1] and in assay [2] were -2.67% and 11.4%, respectively.
For `CC(C)C(C(=O)N1CCCN(Cc2cnn(C)c2)CC1)n1cncn1` (stereo not given), the Percent Effect in assay [1] was -1.93%; in assay [2], -40.5%.
For `CCn1cnnc1CNC(=O)c1cc(Cl)ccc1O`, in that order: 3.77% and -19.6%.
On to `Cc1nc(C)c(C(=O)OCCNc2ncccc2C#N)s1`, for which the Percent Effect in assay [1] is 1.71%; in assay [2], -15.1%.
In the same order, the values of `CC1(C)CN(C(=O)NCCc2ccn(-c3ccccc3)n2)CCO1` are 2.57% and 16.6%.
For `CCc1nc(CN2CCCN(c3ncnc4ccccc34)CC2)no1`, in that order: 13.7% and -69.3%.
Regarding `CCCC(=O)Nc1sc(C(=O)OCC)c(C)c1C#N`, the Percent Effect in assay [1] is -1.82%; in assay [2] it was 7.46%.
Turning to `O=C1c2cnc(N3CCOCC3)nc2CN1c1ccc2c(c1)OCO2`, the Percent Effect is 7.52% in assay [1] and -25.1% in assay [2].
Take `COCC1CN(C(=O)c2cccn2C)Cc2ncnn2C1` (stereo not given): the Percent Effect in assay [1] was 12.6%; in assay [2], -34.6%.
As to `CCCN1CCCn2nc(CNS(=O)(=O)c3ccc(C)cc3)cc2C1`, the Percent Effect is -1.38% in assay [1] and 6.63% in assay [2].
Regarding `Cn1cccc1C(=O)N1CCc2ncnc(N3CCCC3)c2CC1`, the Percent Effect in assay [1] is -0.927%; in assay [2], -8.7%.
`CCOCC1CN(Cc2ccoc2)Cc2nn(CC3CC3)cc21` (stereo not given): the results for the Percent Effect in assay [1] and in assay [2] were 6.32% and -16.8%, respectively.
On to `Cc1cc(-c2nn(C)c(Cl)c2CN2Cc3ccccc3C(O)C2)no1` (stereo not given), for which the Percent Effect in assay [1] was 8.53%; in assay [2], 43.3%.
For the molecule `COCCN1CCN(CCCS(=O)(=O)c2ccccc2)CC1C` (stereo not given), the Percent Effect in assay [1] was -4.25%; in assay [2], -5.54%.
As for `CC(C)c1cc(N2CCC(N)CC2)n2nccc2n1`, the Percent Effect is -0.232% in assay [1] and 19.8% in assay [2].
With `CN(C)CCN(C)C(=O)c1cnc2c(c1)nc(-c1ccccc1Cl)n2C`, the results for the Percent Effect in assay [1] and in assay [2] were 7.01% and 9.89%, respectively.
Turning to `CSCC(CCO)NC(=O)Nc1cccc(Br)c1` (stereo not given), the Percent Effect is 8.05% in assay [1] and -15.3% in assay [2].
In the same order, the values of `COC(=O)c1cccn1C1CCN(C(=O)c2cn[nH]c2C)CC1` are -3.31% and -8.31%.
Consider `CCS(=O)(=O)N1C[C@H]2CCC[C@@]2(COc2ccccn2)C1`, for which the Percent Effect came to 3.6% in assay [1] and 2.64% in assay [2].
`Cc1nc(C2CCCN(C(=O)c3sccc3C3CC3)C2)no1` (stereo not given): the figures for the Percent Effect in assay [1] and in assay [2] were -0.613% and 0.602%, respectively.
